# PubChem BioAssay
# Activity calls are given as the source filed them. Unless noted, how the calls were made is not given here.
# How the values were obtained:
# [1] = system: Wnt5a (protein binding on small-molecule microarray); test: small molecules binding Wnt5a protein – biophysical, small-molecule microarray, 635/667 nm fluorescence, primary screen (AID 1142); details: 635 nm fluorescence, higher = more signal;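 further: fluorescence read at 667 nm with signal to noise per printed feature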
# [2] = ATP-based viability of Huh7 replicon cells – cell-based, CellTiter-Glo luminescence, basal, 48 h, cytotoxicity control for HCV replication inhibitor project, primary screen (AID 1143); details: higher = more signal, called active from +8 up or from −8 down;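 further: Huh7 hepatoma cells carrying a hepatitis C replication reporter with no stimulus; test concentration not given here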
# [3] = Pseudomonas biofilm growth suppression – PAO1 strain, BacTiter-Glo luminescence, LB-PBS, primary screen (AID 1144); details: P. aeruginosa PAO1 biofilm, 12 h, higher = more signal
# [4] = basal CRE-LacZ reporter activity in PC12 – cell-based, unstimulated, primary screen (AID 1145); details: no forskolin, luminescence, 4.5 h, higher = more signal, called active from +8 up or from −8 down
# [5] = forskolin-driven CRE-LacZ activity in PC12 – cell-based, CRE-LacZ reporter, forskolin-stimulated, primary screen (AID 1146); details: luminescence, 4.5 h, higher = more signal, called active from +8 up or from −8 down;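 further: PC12 cells with 6xCRE LacZ reporter stimulated by forskolin 10 µM; beta-galactosidase reporter signal reflecting CREB driven transcription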
# [6] = target: Streptavidin (Streptomyces avidinii) (UniProt P22629); test: compounds binding control protein streptavidin – biophysical, small-molecule microarray, 635/667 nm fluorescence, artefact control for SMM compound annotation, primary screen (AID 1147); details: higher = more signal;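 further: signal reflects streptavidin binding to arrayed compounds as a control protein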
# [7] = probe aInhba binding on compound microarray – biochemical, small-molecule microarray, 635/667 nm fluorescence, primary screen (AID 1148); details: higher = more signal;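 further: score merges 667nm spot fluorescence with signal-to-noise for antibody binding to printed compounds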
# Torsin-1A (Homo sapiens) [8] = target: Torsin-1A (Homo sapiens) (UniProt O14656); test: TOR1A wild-type binding on microarray – cell lysate, small-molecule microarray, lysate, 635/667 nm, primary screen (AID 1149); details: COS7 hTOR1A-WT lysate, 635 nm fluorescence, higher = more signal
# Torsin-1A (Homo sapiens) [9] = target: Torsin-1A (Homo sapiens) (UniProt O14656); test: torsin A mutant lysate binding on microarrays – cell lysate, small-molecule microarray, COS7 lysate, 635/667 nm fluorescence, primary screen (AID 1150); details: COS7 hTOR1A mutant lysate, 635 nm fluorescence, higher = more signal;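 further: score pools 667 nm emission and signal to noise measuring lysate protein binding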
# [10] = system: Sonic hedgehog protein (Shh); test: Sonic hedgehog microarray binding compounds – biochemical, small-molecule microarray, 635/667 nm fluorescence, primary screen (AID 1151); details: 635 nm fluorescence, higher = more signal;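 further: Shh protein binding to compounds spotted on small-molecule microarray slides; score combines spot fluorescence intensity with signal-to-noise across triplicate slides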
# [11] = optical density shifts of acrAB sulA E. coli – strain DRC41, OD650, 48 h, E. coli filamentation inducer project, primary screen (AID 1152); details: higher = more signal, called active from +8 up or from −8 down;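 further: E. coli MC1000 strain DRC41 lacking acrAB efflux pump and sulA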
# [12] = probe aLefty1 binding on compound microarray – biochemical, small-molecule microarray, 635/667 nm fluorescence, primary screen (AID 1153); details: higher = more signal;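 further: score merges spot fluorescence with signal-to-noise ratio from the scanned slide images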
# [13] = plasmodial surface anion channel blockers, osmotic lysis – cell-based, P. falciparum Indochina, OD700, 1 h, primary screen (AID 1154); details: P. falciparum Indochina infected RBC osmotic lysis, higher = more signal, called active from +8 up or from −8 down
# [14] = plasmodial surface anion channel blockers, osmotic lysis – cell-based, P. falciparum Indochina, OD700, 2 h, primary screen (AID 1155);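 further: lysis reports solute entry through the parasite surface anion channel PSAC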; details: P. falciparum Indochina infected erythrocytes, higher = more signal, called active from +8 up or from −8 down
# [15] = changes in parasitized red cell lysis, either direction – P. falciparum Indochina, OD700, 3 h, PSAC antagonist project, primary screen (AID 1156); details: P. falciparum-infected erythrocytes, osmotic lysis, higher = more signal, called active from +8 up or from −8 down
# [16] = plasmodial surface anion channel blockers, osmotic lysis – cell-based, P. falciparum Indochina, OD700, 18 h, primary screen (AID 1157); details: P. falciparum Indochina infected erythrocytes, osmotic lysis OD700, 18 h; higher = more signal, called active from +8 up or from −8 down
# [17] = S6 kinase pathway phospho-S6 level changes – cell-based, A549, cytoblot, luminescence, serum-stimulated, primary screen (AID 1158); details: 5 h, higher = more signal;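 further: serum-stimulated A549 lung adenocarcinoma cells; signal is phosphorylated S6 detected by cytoblot immunostaining with HRP secondary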
# [18] = target: NADPH oxidase 2 (Homo sapiens) (UniProt P04839); test: compounds shifting NOX2 Amplex Red fluorescence – cell-based, HEK293-NOX2, PMA-stimulated, NOX inhibitor project, primary screen (AID 1159); details: 45 min, higher = more signal, called active from +8 up or from −8 down; further: test concentration not given here
# [19] = target: NADPH oxidase 4 (Homo sapiens) (UniProt Q9NPH5); test: compounds shifting NOX4 Amplex Red fluorescence – cell-based, HEK293-NOX4, tetracycline-induced, NOX inhibitor project, primary screen (AID 1160); details: HEK293-NOX4, Amplex Red H2O2 fluorescence, 45 min; higher = more signal, called active from +8 up or from −8 down
# [20] = target: NADPH oxidase 5 (Homo sapiens) (UniProt Q96PH1); test: compounds shifting NOX5 Amplex Red fluorescence – cell-based, HEK293-NOX5, NOX inhibitor project, primary screen (AID 1161); details: HEK293-NOX5, ionomycin, 45 min, higher = more signal
# Chain of NADPH oxidase 5 (Homo sapiens) (Q96PH1 whole entry, looked up): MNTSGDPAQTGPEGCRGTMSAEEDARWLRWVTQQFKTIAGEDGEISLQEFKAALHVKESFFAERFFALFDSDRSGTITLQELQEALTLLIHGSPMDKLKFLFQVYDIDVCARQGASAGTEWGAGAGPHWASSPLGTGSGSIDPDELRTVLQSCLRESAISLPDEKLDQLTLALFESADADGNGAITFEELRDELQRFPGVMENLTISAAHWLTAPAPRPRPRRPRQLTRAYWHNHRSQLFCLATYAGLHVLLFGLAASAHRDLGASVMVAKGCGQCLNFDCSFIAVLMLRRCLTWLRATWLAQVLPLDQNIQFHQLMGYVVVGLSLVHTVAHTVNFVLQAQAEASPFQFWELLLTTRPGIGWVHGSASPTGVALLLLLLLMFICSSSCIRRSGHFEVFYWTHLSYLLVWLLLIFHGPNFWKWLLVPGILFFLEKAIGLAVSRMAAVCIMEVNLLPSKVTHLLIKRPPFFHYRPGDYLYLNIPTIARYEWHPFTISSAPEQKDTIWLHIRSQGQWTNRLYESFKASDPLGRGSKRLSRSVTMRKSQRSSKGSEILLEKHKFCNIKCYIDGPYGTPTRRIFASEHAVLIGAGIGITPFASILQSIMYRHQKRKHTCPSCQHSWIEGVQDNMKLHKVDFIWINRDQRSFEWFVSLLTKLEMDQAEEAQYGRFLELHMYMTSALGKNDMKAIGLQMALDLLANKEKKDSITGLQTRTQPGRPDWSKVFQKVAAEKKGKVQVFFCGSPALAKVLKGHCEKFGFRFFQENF
# Chain of Streptavidin (Streptomyces avidinii) (P22629 whole entry, looked up): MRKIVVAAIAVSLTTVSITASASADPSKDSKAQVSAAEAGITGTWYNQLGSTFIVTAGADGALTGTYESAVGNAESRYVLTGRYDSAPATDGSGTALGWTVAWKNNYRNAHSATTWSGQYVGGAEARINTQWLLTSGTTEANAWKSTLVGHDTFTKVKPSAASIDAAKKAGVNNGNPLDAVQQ
# Chain of NADPH oxidase 4 (Homo sapiens) (Q9NPH5 whole entry, looked up): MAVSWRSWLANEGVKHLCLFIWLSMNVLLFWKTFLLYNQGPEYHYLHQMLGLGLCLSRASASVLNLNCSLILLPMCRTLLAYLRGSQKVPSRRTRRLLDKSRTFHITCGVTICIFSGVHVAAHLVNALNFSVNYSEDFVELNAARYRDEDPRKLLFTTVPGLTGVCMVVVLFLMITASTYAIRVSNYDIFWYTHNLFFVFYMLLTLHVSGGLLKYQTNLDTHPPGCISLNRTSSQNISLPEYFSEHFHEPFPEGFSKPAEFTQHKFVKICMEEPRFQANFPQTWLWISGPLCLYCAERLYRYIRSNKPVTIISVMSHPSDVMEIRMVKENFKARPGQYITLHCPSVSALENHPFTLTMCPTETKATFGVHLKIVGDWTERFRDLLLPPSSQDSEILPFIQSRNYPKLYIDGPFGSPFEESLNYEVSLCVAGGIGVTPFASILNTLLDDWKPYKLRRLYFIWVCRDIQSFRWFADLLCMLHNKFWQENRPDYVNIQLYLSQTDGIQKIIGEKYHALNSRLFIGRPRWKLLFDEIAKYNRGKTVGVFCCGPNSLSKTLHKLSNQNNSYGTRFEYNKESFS
# Chain of NADPH oxidase 2 (Homo sapiens) (P04839 whole entry, looked up): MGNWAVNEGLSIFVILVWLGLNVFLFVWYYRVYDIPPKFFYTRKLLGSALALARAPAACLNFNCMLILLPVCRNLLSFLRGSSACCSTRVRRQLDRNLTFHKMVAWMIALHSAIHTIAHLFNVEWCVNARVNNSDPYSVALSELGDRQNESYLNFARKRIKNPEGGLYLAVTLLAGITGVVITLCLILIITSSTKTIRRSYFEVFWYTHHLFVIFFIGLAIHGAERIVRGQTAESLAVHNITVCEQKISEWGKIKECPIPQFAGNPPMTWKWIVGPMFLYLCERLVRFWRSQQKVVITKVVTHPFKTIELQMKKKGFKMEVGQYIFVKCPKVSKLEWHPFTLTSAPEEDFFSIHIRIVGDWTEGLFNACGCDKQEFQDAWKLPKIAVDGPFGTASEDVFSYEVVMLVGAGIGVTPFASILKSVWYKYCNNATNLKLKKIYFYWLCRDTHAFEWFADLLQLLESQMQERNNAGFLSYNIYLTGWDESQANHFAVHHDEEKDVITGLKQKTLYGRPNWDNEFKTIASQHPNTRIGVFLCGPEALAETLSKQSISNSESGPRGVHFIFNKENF
# Chain of Torsin-1A (Homo sapiens) (O14656 whole entry, looked up): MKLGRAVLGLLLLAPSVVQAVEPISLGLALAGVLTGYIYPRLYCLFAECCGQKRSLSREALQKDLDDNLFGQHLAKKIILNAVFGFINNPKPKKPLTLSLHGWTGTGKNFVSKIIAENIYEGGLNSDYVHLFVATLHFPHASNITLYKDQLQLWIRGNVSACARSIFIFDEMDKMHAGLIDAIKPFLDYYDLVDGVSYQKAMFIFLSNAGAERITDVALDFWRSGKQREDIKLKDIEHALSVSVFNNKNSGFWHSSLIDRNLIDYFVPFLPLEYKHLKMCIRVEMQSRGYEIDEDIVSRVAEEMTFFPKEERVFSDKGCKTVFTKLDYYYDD
smiles,measurement,setting,value
COCCCNC(=O)[C@]1(CCC(=O)OC(C)(C)C)N=C(c2ccc(OCCCO)cc2)O[C@@H]1c1ccccc1CN=[N+]=[N-],composite z-score,[1],0.297
same,z-score,[2],0.107 (inactive)
same,z-score,[3],-0.514 (inactive)
same,z-score,[4],-0.459 (inactive)
same,z-score,[5],-1.18 (inactive)
same,composite z-score,[6],1.24
same,composite z-score,[7],0.287
same,composite z-score,Torsin-1A (Homo sapiens) [8],1.64
same,composite z-score,Torsin-1A (Homo sapiens) [9],1.58
same,composite z-score,[10],0.233
same,z-score,[11],-0.458 (inactive)
same,composite z-score,[12],1.06
same,z-score,[13],26.3 (active)
same,z-score,[14],7.34 (inactive)
same,z-score,[15],0.785 (inactive)
same,z-score,[16],1.13 (inactive)
same,z-score,[17],-0.0406
same,z-score,[18],-0.974 (inactive)
same,z-score,[19],0.289 (inactive)
same,z-score,[20],-0.307
CCCC[C@H]1OB(O)C[C@H]2C1=C(COC)Cn1c(=O)n(-c3ccccc3)c(=O)n12,composite z-score,[1],0.0162
same,z-score,[2],0.0344 (inactive)
same,z-score,[3],-0.549 (inactive)
same,z-score,[4],-0.327 (inactive)
same,z-score,[5],0.124 (inactive)
same,composite z-score,[6],-0.333
same,composite z-score,[7],-0.182
same,composite z-score,Torsin-1A (Homo sapiens) [8],0.0681
same,composite z-score,Torsin-1A (Homo sapiens) [9],0.0861
same,composite z-score,[10],0.948
same,z-score,[11],0.929 (inactive)
same,composite z-score,[12],-0.101
same,z-score,[13],0.43 (inactive)
same,z-score,[14],0.0541 (inactive)
same,z-score,[15],0.11 (inactive)
same,z-score,[16],0.0357 (inactive)
same,z-score,[17],0.385
same,z-score,[18],0.175 (inactive)
same,z-score,[19],0.317 (inactive)
same,z-score,[20],0.476
Cc1ccccc1C(O)C1C=CC2C(=O)N(c3ccccc3)C(=O)C2N1Nc1ccc(C(C)C)cc1 (stereo not given),composite z-score,[1],0.0944
same,z-score,[2],-0.0816 (inactive)
same,z-score,[3],-0.481 (inactive)
same,z-score,[4],0.812 (inactive)
same,z-score,[5],0.131 (inactive)
same,composite z-score,[6],1.26
same,composite z-score,[7],0.176
same,composite z-score,Torsin-1A (Homo sapiens) [8],-0.0717
same,composite z-score,Torsin-1A (Homo sapiens) [9],0.62
same,composite z-score,[10],0.214
same,z-score,[11],-1.6 (inactive)
same,composite z-score,[12],0.317
same,z-score,[13],1.85 (inactive)
same,z-score,[14],1.05 (inactive)
same,z-score,[15],0.918 (inactive)
same,z-score,[16],0.974 (inactive)
same,z-score,[17],-0.405
same,z-score,[18],-1.22 (inactive)
same,z-score,[19],-4.14 (inactive)
same,z-score,[20],-4.42
CN(C)CCCCCCNC(=O)[C@H]1C[C@H]2C(=O)N3CCC[C@H]3C(=O)N2[C@H]1c1ccc(O)cc1,composite z-score,[1],0.899
same,z-score,[2],-0.865 (inactive)
same,z-score,[3],0.332 (inactive)
same,z-score,[4],-0.268 (inactive)
same,z-score,[5],-0.933 (inactive)
same,composite z-score,[6],0.192
same,composite z-score,[7],0.019
same,composite z-score,Torsin-1A (Homo sapiens) [8],1.95
same,composite z-score,Torsin-1A (Homo sapiens) [9],-0.118
same,composite z-score,[10],2.04
same,z-score,[11],1.47 (inactive)
same,composite z-score,[12],0.0811
same,z-score,[13],0.89 (inactive)
same,z-score,[14],0.326 (inactive)
same,z-score,[15],-0.664 (inactive)
same,z-score,[16],0.253 (inactive)
same,z-score,[17],-0.549
same,z-score,[18],0.544 (inactive)
same,z-score,[19],-1.28 (inactive)
same,z-score,[20],-0.0199
